Test results taken from PubChem BioAssay (NCI).
About 79,000 compounds went through this panel and 15% of them were active in at least one assay; those are over-represented in the sample as a whole. The source made the active and inactive calls. Rule as the data show it: active = growth inhibition above about 70%; inactive = the rest. Where a SMILES comes first, the peptide text is derived from it. The star is where a group is joined. Cbz = O=C(OCc1ccccc1)*; Bn = c1ccc(C*)cc1

Key:
[1] = NCI Yeast Anticancer Drug Screen. Data for the rad50 strain (AID 155);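 also: 0% = growth of vehicle-only cultures of the same strain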; settings: S. cerevisiae rad50 strain growth inhibition; at 50.0 µM; active compounds read high
Procedure, shortened: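 Yeast carrying a defined DNA repair defect were exposed to test compounds, and growth was compared with vehicle-treated controls to give percent inhibition.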

[2] = NCI Yeast Anticancer Drug Screen. Data for the mec2-1 strain (AID 157); settings: S. cerevisiae mec2-1 strain, at 50.0 µM, active compounds read high
Procedure, shortened: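 Vehicle-treated cultures served as reference for growth inhibition of compound-exposed mec2-1 yeast.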

[3] = NCI Yeast Anticancer Drug Screen. Data for the sgs1 mgt1 strain (AID 161);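 also: 0% = growth of cultures given vehicle only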; settings: S. cerevisiae sgs1 mgt1 strain, at 50.0 µM, active compounds read high
Procedure, shortened: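 Test agents were incubated with a DNA-repair-mutant yeast strain. Growth was then read and compared against vehicle-treated controls.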

[4] = NCI Yeast Anticancer Drug Screen. Data for the cln2 rad14 strain (AID 165);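 also: 0% = growth equal to vehicle treated cultures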; settings: S. cerevisiae cln2 rad14 strain, at 50.0 µM, active compounds read high
Procedure, shortened: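 Each compound was tested on cln2 rad14 yeast. Inhibition of growth was calculated against vehicle-exposed controls.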

[5] = NCI Yeast Anticancer Drug Screen. Data for the bub3 strain (AID 167); settings: S. cerevisiae bub3 mutant strain, at 50.0 µM, active compounds read high
Procedure, shortened: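 Compounds were applied to a genetically altered yeast strain carrying a cell-cycle control defect. Growth inhibition was scored against vehicle-treated controls.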

[6] = NCI Yeast Anticancer Drug Screen. Data for the mlh1 rad18 strain (AID 175); settings: S. cerevisiae mlh1 rad18 strain growth inhibition; at 50.0 µM; active compounds read high
Procedure, shortened: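 Vehicle-treated cultures served as the reference for growth inhibition in a yeast strain carrying DNA damage repair alterations exposed to each compound.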

Measured: growth inhibition

O=C(/C=C/c1ccccc1)N(Cc1ccccc1)c1ccccc1
active: [1] 94.3% | [2] 96.7% | [3] 96.7% | [4] 93.5% | [5] 95.2% | [6] 95.6%

N=C1N(S(=O)(=O)c2ccccc2)[C@@H](Cc2ccccc2)[C@H](c2ccccc2)C1(c1ccccc1)c1ccccc1
inactive: [1] -25.1% | [2] -7.3% | [3] 6.05% | [4] -29.6% | [5] -3.5% | [6] 18.2%

CC(C)C(NC(=O)C(CSCc1ccccc1)NC(=O)OCc1ccccc1)C(N)=O (stereo unspecified) (Cbz-Cys(Bn)-Val-NH2; configuration not given here)
inactive: [1] 8.8% | [2] 16.1% | [3] 1.6% | [4] -3.65% | [5] -0.9% | [6] 30.6%

CC(=O)OCC(OC(C)=O)C(OC(C)=O)C(OC(C)=O)C1OC(=O)C(OC(C)=O)C1OC(C)=O (stereo unspecified)
inactive: [1] 0.5% | [2] -12% | [3] 3.8% | [4] 2.25% | [5] -0.75% | [6] 9.9%

CCCC(Sc1nc(N)nc2nc[nH]c12)C(=O)O (stereo unspecified)
inactive: [1] -18.7% | [2] -10.2% | [3] -26.3% | [4] -24.3% | [5] -29% | [6] 4.9%

CCC1CCN=C(NS(=O)(=O)c2cc(C)c(Cl)cc2S)N1 (stereo unspecified)
inactive: [1] -29.8% | [2] -5.25% | [3] -25.2% | [4] -18.1% | [5] 4.9% | [6] -33%

Nc1ccc(I)cn1
inactive: [1] -3.35% | [2] 5.7% | [3] -3.65% | [4] -11.7% | [5] 14.6% | [6] -3.95%

O=C(CN1CCCC1)Nc1ccc2c(c1)C1Oc3ccccc3CC1CO2 (stereo unspecified)
inactive: [1] 7.65% | [2] 4.2% | [3] 5.55% | [4] 11.6% | [5] -12.7% | [6] 30.6%

N#CCc1csc(-c2ccccc2)n1
inactive: [1] 26.6% | [2] 16.8% | [3] 6.2% | [4] 15.2% | [5] 1.55% | [6] 27%

Cc1cc(N(CCC#N)S(=O)(=O)c2ccccc2)ccc1C=O
inactive: [1] 25.9% | [2] -34.1% | [3] 13.9% | [4] -9.05% | [5] -9.15% | [6] -4.15%

CCN(Cc1ccc(S(=O)(=O)O)cc1)c1cccc(S(=O)(=O)O)c1
inactive: [1] 14.1% | [2] 26.4% | [3] 18.4% | [4] -20.9% | [5] -18.2% | [6] 9.35%

O=C(c1ccccc1)c1cccc(C(=O)c2ccccc2)n1
inactive: [1] -7.5% | [2] -12.7% | [3] -17.7% | [4] 1.9% | [5] -13.8% | [6] -8.55%

CNc1nc2c(C)ccc3[nH]c(NC)nc3c-2n1
inactive: [1] -22.2% | [2] -25.1% | [3] -6.65% | [4] 1.95% | [5] -41.4% | [6] -15.9%

COc1cc2c(c(OC)c1OC)-c1ccc(SC)c(=O)cc1[C@@H](NC(=O)C(F)(F)F)CC2
inactive: [1] 11.1% | [2] -53.7% | [3] -18.1% | [4] -13.8% | [5] -12.7% | [6] -4.75%

O=C(Nc1ccc(Cl)c(Cl)c1)c1ccc(Cl)cc1
inactive: [1] 2% | [2] 11.3% | [3] 7.65% | [4] 8.2% | [5] 19.1% | [6] 13%

Cc1ccccc1C(=O)NCc1ccccc1
inactive: [1] 13.6% | [2] -6.7% | [3] 0.6% | [4] -27.5% | [5] 11.3% | [6] 4.25%

Cc1ccc(S(=O)(=O)Nc2ccc(C(=O)NC(CCC(=O)O)C(=O)O)cc2)cc1 (stereo unspecified)
inactive: [1] 3.3% | [2] 2.95% | [3] -8.05% | [4] -2.45% | [5] -1.5% | [6] 13.7%

O=C(NN1C(=O)C(Cl)C1c1cccc(Cl)c1)c1ccccc1O (stereo unspecified)
inactive: [1] -58.4% | [2] -29.2% | [3] -8.35% | [4] -26.6% | [5] -40.2% | [6] -17.1%

Nc1ncnc(N)c1NC(=O)c1cccc(C(=O)c2ccccc2)c1
inactive: [1] 2.85% | [2] 16.1% | [3] -10.7% | [4] -3.5% | [5] 0.85% | [6] 0.85%

CC1(C)C2CCC(C2)C1/C=C1/SC(=S)NC1=O (stereo unspecified)
inactive: [1] -6.2% | [2] -1.55% | [3] 1.55% | [4] 49% | [5] 17.8% | [6] 2.85%

CC(=O)OC(C)C(=O)OCC1OC(OC(=O)C(C)OC(C)=O)C(OC(=O)C(C)OC(C)=O)C(OC(=O)C(C)OC(C)=O)C1OC(=O)C(C)OC(C)=O (stereo unspecified)
inactive: [1] 7.6% | [2] -13.8% | [3] -10.6% | [4] -42.4% | [5] -12.1% | [6] 7.95%
